# Measured values published in the supplement of paper PMC8728848.
# Shown is part of a subset that was picked to be rich in the strongest signals.
# B1: CcfD (Bacteroides vulgatus), A6KYX8 (protein)
# chain: MKYKNYFKSIIYLALGAFTLGSCEDFLDRQEDEKLTFDKIWESRNTTQQYWLNAMSFLPNENGSLQGDTEPYLGASDECTIAYDRQYRWINFGTWNPSQVPYYKMDHYYKGIRECNIFLQNVYKCSDPLVTKDQLDEWYWQTRFARAYYYFLMMRDYGPVFLLGDDLLDFTASTEELYRPRNTWDQCVNYVVSEMTQCAESGVVLQQSDLPAAKWGLATVGTCHAVISRLLLYSARPLFNGNKLYSTVKNPDAPDFPELSGVKLFPELDNTKWQKAAEAAKKLIDNPCYELYRAGNDNPYEDYYGVTHETWNKELIWTDRYNGLFSWGVGTVPTGVAGTAYGAVGPTQALVDAYAMNTGWYPITGYEADGTPIVEPLSGYELASELEKSSWIYPSGGWSNKADFEIEAPNMYKDREPRFYVTVFFGGNQWLHGNSATSISFAKGGNGNKSHDYPKSGYLCNRFYDHKLNSSEGQWGNITFPVFRLGEIYLNFIEAVLECKKNGVALDPSYEALAMEKWADLRKRAGLDPITSIYGQVSTEELIQLCRKERQIELAFERHRYFDTRTWMIATQTDNGKMYGMNTSCPLDAGMKGTETPDGFWERTAFETRVFQNKHYLYPFSQRELDRNKLLTQNYGW
# Columns and labels:
# Experiment in all cases: glycan array binding signal (z-score within array); higher = stronger binding
# Settings in all cases: glycan notation: IUPAC condensed, linker removed
# [1] = biological target: Neu5Ac(a2-3)Gal(b1-3)GalNAc(b1-4)Gal(b1-4)Glc
# Method in brief: (§1)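 Columns mapping to the same glycan were averaged after glycan names were converted to IUPAC-condensed notation. The data come from 3228 arrays in the Consortium for Functional Glycomics database, limited to those with an available protein sequence. Binding is reported as a within-array Z-score averaged across arrays of one protein sequence and across linkers.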
# [2] = biological target: Neu5Ac(a2-3)Gal(b1-3)GalNAc(b1-4)[Neu5Ac(a2-3)]Gal(b1-4)Glc
# Method in brief: as §1
# [3] = biological target: Neu5Ac(a2-3)Gal(b1-3)GlcNAc(b1-2)Man(a1-3)[GlcNAc(b1-4)][Neu5Ac(a2-3)Gal(b1-3)GlcNAc(b1-2)Man(a1-6)]Man(b1-4)GlcNAc(b1-4)GlcNAc
# Method in brief: as §1
# [4] = biological target: Neu5Ac(a2-3)Gal(b1-4)Glc
# Method in brief: as §1
# [5] = biological target: Neu5Ac(a2-3)Gal(b1-4)GlcNAc(b1-3)Gal(b1-4)GlcNAc(b1-3)GalNAc
# Method in brief: as §1
# [6] = biological target: Neu5Ac(a2-3)Gal(b1-4)GlcNAc(b1-3)Gal(b1-4)GlcNAc(b1-3)[Neu5Ac(a2-3)Gal(b1-4)GlcNAc(b1-3)Gal(b1-4)GlcNAc(b1-6)]GalNAc
# Method in brief: as §1
# [7] = biological target: Neu5Ac(a2-3)Gal(b1-4)GlcNAc(b1-6)[Neu5Ac(a2-3)Gal(b1-3)]GalNAc
# Method in brief: as §1
# [8] = biological target: Neu5Ac(a2-3)Gal(b1-4)[Fuc(a1-3)]GlcNAc(b1-3)GalNAc
# Method in brief: as §1
# [9] = biological target: Neu5Ac(a2-6)Gal(b1-4)GlcNAc(b1-2)Man(a1-6)[Gal(b1-4)GlcNAc(b1-2)Man(a1-3)]Man(b1-4)GlcNAc(b1-4)GlcNAc
# Method in brief: as §1
# [10] = biological target: Neu5Ac(a2-6)Gal(b1-4)GlcNAc(b1-2)Man(a1-6)[GlcNAc(b1-2)Man(a1-3)]Man(b1-4)GlcNAc(b1-4)GlcNAc
# Method in brief: as §1
# [11] = biological target: Neu5Ac(a2-6)Gal(b1-4)GlcNAc(b1-3)Gal(b1-4)GlcNAc(b1-6)[Gal(b1-3)]GalNAc
# Method in brief: as §1
# [12] = biological target: Neu5Ac(a2-6)GlcNAc(b1-4)GlcNAc
# Method in brief: as §1
# [13] = biological target: Neu5Ac(a2-8)Neu5Ac(a2-8)Neu5Ac(a2-3)Gal(b1-4)Glc
# Method in brief: as §1
# [14] = biological target: Neu5Ac(a2-8)Neu5Ac(a2-8)Neu5Ac(a2-3)[GalNAc(b1-4)]Gal(b1-4)Glc
# Method in brief: as §1
# [15] = biological target: Neu5Gc(a2-8)Neu5Gc(a2-6)Gal(b1-4)GlcNAc
# Method in brief: as §1
binder,measurement,setting,value
B1,glycan array binding signal (z-score),[1],-0.17
same,glycan array binding signal (z-score),[2],2.47
same,glycan array binding signal (z-score),[3],-0.526
same,glycan array binding signal (z-score),[4],-0.589
same,glycan array binding signal (z-score),[5],-0.693
same,glycan array binding signal (z-score),[6],-0.429
same,glycan array binding signal (z-score),[7],5
same,glycan array binding signal (z-score),[8],-0.078
same,glycan array binding signal (z-score),[9],6.49
same,glycan array binding signal (z-score),[10],7
same,glycan array binding signal (z-score),[11],-0.841
same,glycan array binding signal (z-score),[12],0.582
same,glycan array binding signal (z-score),[13],-0.871
same,glycan array binding signal (z-score),[14],-0.556
same,glycan array binding signal (z-score),[15],-1.1
